# From PubChem BioAssay (EPA / NIEHS)
# Where “and” joins values, the source holds several entries; their conditions need not be identical. Equal entries are not always repeated. Calls of active or inactive are those of the source. Rule for the calls: active = hit-call score of the fitted dose curve at least 0.9, where 1 is the maximum; inactive = score below 0.9.
# Test: BSK_hDFCGF_Proliferation: Cell Proliferation Assessment in the BioMAP Diversity Plus: hDFCGF Assay (AID 2283059);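 note: curves fitted for both rise and fall of signal versus DMSO baseline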
# Settings: primary human foreskin fibroblasts
# Protocol: BSK_hDFCGF is a cell-based, multiplexed-readout assay that uses foreskin fibroblast, a human skin primary cell, with measurements taken at 24 hours after chemical dosing in a 96-well plate.BSK_hDFCGF_Proliferation is an assay component measured in the BSK_hDFCGF assay. It measures […] related to cell proliferation using Sulforhodamine staining technology.Data from the assay component BSK_hDFCGF_Proliferation was analyzed into 1 assay endpoint. This assay endpoint, BSK_hDFCGF_Proliferation, was analyzed with bidirectional fitting relative to DMSO as the negative control and baseline of activity. Using a type of viability reporter, measures of total protein for gain or loss-of-signal activity can be used to understand the viability at the cellular-level. Furthermore, this assay endpoint can be referred to as a secondary readout, because this assay has produced multiple assay endpoints where this one serves a viability function. To generalize the intended target to other relatable targets, this assay endpoint is annotated to the cell cycle intended target family, where the subfamily is proliferation.
# The levels of cell surface (or secreted, indicated by the prefix "s") biomarker endpoints were measured by ELISA. Overt cytotoxicity to cells in confluent adherent cultures (all systems other than the BT system) was assessed by measuring total protein levels using sulforhodamine B (SRB) staining in parallel cultures at the time of biomarker measurements, indicated as SRB endpoints. For proliferation assays for adherent cell types, individual cell types are cultured at sub-confluence and relative cell numbers quantified by SRB staining at time points optimized for each system (48 h: 3C and CASM3C systems; 72 h: BT and HDF3CGF systems; 96 h: SAg system). SRB was performed by staining cells with 0.1% SRB after fixation with 10% TCA and reading wells at 560 nm.Viability and proliferation of PBMC (T cells) was quantified by Alamar Blue reduction for the SAg and BT systems. For PBMC viability (referred to as PBMC Cytotoxicity within the assay endpoint names), cells were plated (75,000/well in a 96-well plate) and then chemical samples added for 1 h before addition of activators, SEB and TSST-1 (20 ng/mL final concentration each). Cells were incubated for 90 h. Then, Alamar Blue (20 uL/well) (Invitrogen, Cat DAL1100) was added for 6 h, and the plates were read with a fluorescence microplate reader at 546/580 nm (excitation/emission). For PBMC proliferation, cells were plated and activated as above but incubated for only 16 h prior to addition of Alamar Blue. Plates were read after 6 h.
Structure (SMILES),outcome,AC50
c1ccc2c(c1)oc1ccccc12,inactive,
CCCCCOC(=O)c1ccccc1C(=O)OCCCCC,inactive,
O=C(Oc1ccc(Br)cc1)N1CCN2CCC1CC2,inactive,
CC(C)N(Cc1ccccc1)C(=O)C(C)(C)C,inactive,
CC(C)(C)C(O)(CCc1ccc(Cl)cc1)Cn1cncn1 (stereo not given),,0.299 µM (active)
ClC1=C(Cl)C2(Cl)C3C(Cl)C=CC3C1(Cl)C2(Cl)Cl (stereo not given),,10.3 µM (active)
Clc1ccc(Cl)c(Cl)c1,inactive,
CN(C)c1ccc(C(=O)c2ccc(N(C)C)cc2)cc1,,1.56 µM (active)
[Cl-].[Cl-].[Hg+2],,4.83 µM (active)
C=CCc1ccc2c(c1)OCO2,inactive,
C[N+](C)(C)CC1CO1 (stereo not given),inactive,
COC(=O)c1ccccc1N,inactive,
CCCCCCCCCCCCCN1CC(C)OC(C)C1 (stereo not given),,0.541 µM (active)
CNC(=O)Oc1cccc2c1OC(C)(C)C2,inactive,
CCNS(=O)(=O)C(F)(F)C(F)(F)C(F)(F)C(F)(F)C(F)(F)C(F)(F)C(F)(F)C(F)(F)F,,17.5 µM (active) and 14.4 µM (active) and 19.4 µM (active)
N#CC(Br)(Br)C(N)=O,inactive,
c1ccc(C2CO2)cc1 (stereo not given),inactive,
CCC(C)c1ccc(O)cc1 (stereo not given),inactive,
CN(C)C(=O)Nc1ccc(Cl)cc1,inactive,
CO[C@@H]1[C@H](OC(=O)NC(=O)CCl)CC[C@]2(CO2)[C@H]1[C@@]1(C)O[C@@H]1CC=C(C)C,,2.28 µM (active)

Structure (SMILES),outcome,AC50
Cc1ccc(N=C=O)cc1N=C=O,inactive,
CCN(CC)N=O,inactive,
COc1cc(C=O)cc2c1[C@H](COC(N)=O)[C@]1(OC(C)=O)ON2C[C@H]2[C@@H]1N2C(C)=O,,0.0312 µM (active)
CCCCCCCCn1sccc1=O,,0.405 µM (active)
O=P(OCCCl)(OCCCl)OCCCl,inactive,
CCC[CH2][Sn]([Cl])([CH2]CCC)[CH2]CCC,,0.148 µM (active)
Nc1cc(Cl)cc(C(=O)O)c1Cl,inactive,
c1ccc(NNc2ccccc2)cc1,inactive,
C1=Cc2cccc3cccc1c23,inactive,
CC(C)COC(=O)c1ccccc1C(=O)OCC(C)C,inactive,
COP(=S)(OC)SCN1C(=O)c2ccccc2C1=O,inactive,
O=Cc1ccco1,inactive,
CCOC(=O)[C@]1(c2ccccc2)Oc2ccccc2[C@@H]1N,,17.8 µM (active)
Oc1ccccc1Cl,inactive,
ClCCOCCCl,inactive,
CN(C)c1ccccc1,inactive,
CS(=O)(=O)NC(=O)c1cc(Oc2ccc(C(F)(F)F)cc2Cl)ccc1[N+](=O)[O-],inactive,
OCCCBr,inactive,
O=C1CCCO1,inactive,
c1ccc2c(c1)-c1cccc3cccc-2c13,,23.7 µM (active)
